The values below come from PubChem BioAssay.

Test [1] has as its system Human papillomavirus type 1a protein E7 (residues 44-93). The test can be described thus: HPV1a E7 fragment binders on microarrays, primary screen, biochemical, small-molecule microarray, residues 44-93, 635 nm fluorescence (AID 1108).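 Also: E7 fragment applied at 1 µg/mL in TBST for 1 h at 4 C; score combines spot fluorescence with its signal to noise ratio.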 The note with it: small-molecule microarray binding, fluorescence 635 nm; higher = more signal.
The nature of test [2]: modulators of HCV replicon luciferase signal, primary screen, HCV replication inhibitor project, Huh7 cells, luciferase reporter (AID 1109).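 Also: huh7 hepatoma cells harbouring a luciferase neomycin HCV replicon reporter; luciferase luminescence as measure of HCV replicon replication; test concentration not given here.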 The settings on record: 48 h, higher = more signal.
Test [3] deals with Left-right determination factor 2 (Homo sapiens) (UniProt O00292). Description: LEFTY2 binders on small-molecule microarrays, primary screen, biochemical, small-molecule microarray, 635 nm fluorescence scan (AID 1110). The note with it: LEFTY2 binding, higher = more signal.
Test [4] concerns the target Calmodulin-1 (Homo sapiens) (UniProt P0DP23). Description: CALM1 binders on microarrays, EGTA buffer, profiling panel, biochemical, small-molecule microarray, Cy5-labelled CALM1 (AID 1111).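 Also: labelled calmodulin applied in Tris saline Tween buffer holding calcium plus EGTA and DTT.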 The note with it: Cy5-CALM1 binding fluorescence, higher = more signal.
Test [5] shares this target. Description: calcium-bound CALM1 binders on microarrays, profiling panel, artefact control for SMM control-protein annotation, biochemical, small-molecule microarray, Cy5-labelled CALM1, plus calcium (AID 1112).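 Also: score merges spot fluorescence with signal to noise from triplicate slides.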 The note with it: Cy5-CALM1 binding fluorescence, higher = more signal.
The nature of test [6]: small-molecule microarray binders of probe aWnt5a, primary screen, biochemical, biotinylated probe, 635/667 nm fluorescence (AID 1113).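 Also: score merges 667 nm fluorescence intensity with signal-to-noise per printed feature.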 The note with it: higher = more signal.
Test [7] can be described thus: small-molecule microarray binders of probe aShh, primary screen, biochemical, biotinylated probe, 635/667 nm fluorescence (AID 1114).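 Also: probe is biotin-labelled aShh protein from a stem cell growth factor screen; measures binding of labelled protein to compounds printed on the slide; score merges feature fluorescence at 667 nm with signal-to-noise.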 The settings on record: higher = more signal.
Test [8] is described as follows: small-molecule microarray binders of probe aNog, primary screen, biochemical, biotinylated probe, 635/667 nm fluorescence (AID 1115).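 Also: probe is biotinylated aNog protein used at 0.15 µg/mL for 1 h at 4 C; z-score combines 667 nm fluorescence of each spot with its signal to noise.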 The note with it: higher = more signal.
In test [9] the target is Torsin-1A-interacting protein 1 (Homo sapiens) (UniProt Q5JTV8). Description: LAP1 binders from COS7 cell lysate, primary screen, small-molecule microarray, 635/667 nm fluorescence (AID 1116). The note with it: COS7-hLAP1 lysate binding, 635 nm fluorescence, higher = more signal.
The target in test [10] is Alpha-bungarotoxin (Bungarus multicinctus) (UniProt P60615). Description: alpha-bungarotoxin binders on microarray, profiling panel, artefact control for SMM control protein annotation, biochemical, small-molecule microarray, Alexa647 label, 635/667 nm fluorescence (AID 1117). The settings on record: alpha-BTX-A647 binding fluorescence, higher = more signal.
Alpha-bungarotoxin (Bungarus multicinctus), sequence (P60615 whole entry, looked up): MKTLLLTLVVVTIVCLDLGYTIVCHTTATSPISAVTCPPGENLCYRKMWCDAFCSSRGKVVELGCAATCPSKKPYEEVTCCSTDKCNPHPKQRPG

Left-right determination factor 2 (Homo sapiens), sequence (O00292 whole entry, looked up): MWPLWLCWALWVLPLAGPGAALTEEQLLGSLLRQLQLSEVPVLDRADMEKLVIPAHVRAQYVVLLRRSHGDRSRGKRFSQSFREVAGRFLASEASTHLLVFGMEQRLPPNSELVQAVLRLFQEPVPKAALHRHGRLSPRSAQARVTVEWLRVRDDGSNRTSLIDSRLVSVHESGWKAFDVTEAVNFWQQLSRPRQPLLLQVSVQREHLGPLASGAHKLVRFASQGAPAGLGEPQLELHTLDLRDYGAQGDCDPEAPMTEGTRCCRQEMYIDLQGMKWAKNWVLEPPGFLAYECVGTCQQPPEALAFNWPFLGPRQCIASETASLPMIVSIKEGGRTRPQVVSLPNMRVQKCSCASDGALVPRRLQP
Torsin-1A-interacting protein 1 (Homo sapiens), sequence (Q5JTV8 whole entry, looked up): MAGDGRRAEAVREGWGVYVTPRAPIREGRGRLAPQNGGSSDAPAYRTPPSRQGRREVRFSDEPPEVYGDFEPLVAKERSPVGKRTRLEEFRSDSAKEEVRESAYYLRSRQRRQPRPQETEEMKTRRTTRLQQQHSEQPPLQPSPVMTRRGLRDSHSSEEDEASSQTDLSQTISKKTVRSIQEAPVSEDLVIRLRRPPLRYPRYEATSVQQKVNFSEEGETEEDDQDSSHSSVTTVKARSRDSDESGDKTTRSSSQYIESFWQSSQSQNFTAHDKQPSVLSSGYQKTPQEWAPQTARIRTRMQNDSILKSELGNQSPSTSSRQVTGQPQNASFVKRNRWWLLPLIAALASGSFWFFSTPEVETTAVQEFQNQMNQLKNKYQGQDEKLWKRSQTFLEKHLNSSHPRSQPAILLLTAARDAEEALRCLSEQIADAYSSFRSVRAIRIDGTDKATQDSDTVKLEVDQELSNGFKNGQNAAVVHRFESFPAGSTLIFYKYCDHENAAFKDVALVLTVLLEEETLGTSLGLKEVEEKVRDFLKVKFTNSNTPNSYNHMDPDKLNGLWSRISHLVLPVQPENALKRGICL

`CCOC(=O)[C@H]1[C@@H]2C(=O)N3CCC[C@H]3[C@H](O[Si](C(C)C)(C(C)C)C(C)C)[C@H]2C=C2CCN(S(=O)(=O)c3ccc(C)cc3)C[C@H]21`: the composite z-score was 1.28 in test [1]; 0.637 in test [3]; 0.791 in [4]; -0.185 in test [5]; -0.0379 in test [6]; 0.0815 in [7]. Also, the composite z-score is -0.709 in [8], 0.694 in test [9] and 0.962 in test [10]. The z-score in [2] is -3.6.
Regarding `O=C(N1CCCCC1)[C@@]1(CCS(=O)(=O)c2ccccc2)COC(c2ccc(OCCCO)cc2)=N1`, the composite z-score is 0.517 in [1]; -0.0902 in [3]; 0.695 in test [4]; -0.438 in test [5]; 0.0374 in test [6]; -0.0064 in [7]. Also, the figures for the composite z-score in test [8], in test [9] and in test [10] were -0.489, 1.51 and 0.632, respectively. In addition, in [2], the z-score was -0.98.
With `[N-]=[N+]=NCc1ccccc1C[C@]1(C(N)=O)N=C(c2ccc(OCCCO)cc2)O[C@H]1c1ccccc1`, the composite z-score is 1.45 in test [1]; -1.1 in test [3]; 0.637 in test [4]; 0.784 in test [5]; 0.0003 in test [6]; 0.14 in test [7]. Also, the composite z-score in test [8] amounted to 0.581; in test [9], 2.27; in [10], 0.623. Besides, the z-score in test [2] is -2.07.
Turning to `COC(=O)[C@@]1(Cc2ccc(OC)cc2)[C@H]2c3cc(C(=O)N(C)C)n(C[C@H](O)CO)c3C[C@H]2CN1C(=O)c1ccccc1`, the composite z-score in test [1] was -1.21; in test [3], -0.415; in test [4], 2.33; in test [5], 1.32; in test [6], 0.108; in test [7], 0.86. The composite z-score in [8] is 2.14; in test [9] it was 2.07; in test [10], 1.15. The z-score in test [2] was -0.966.
As to `CC[C@H]1C2=C3C(CC[C@H]4C(OCc5ccc(F)cc5C(F)(F)F)OC[C@](C)([C@@H]34)N(C(=O)OC(C)(C)C)C2)C(COC)C1COC` (stereo not given in full), the composite z-score in test [1] is 0.732; in test [3] it was -0.696; in test [4] it was 0.914; in test [5], 0.771; in test [6] it was 0.0768; in test [7], -0.214. Also, the composite z-score in [8] is 1.33; in [9], -0.0575; in test [10] it was 0.0915. In test [2], this compound came in with a z-score of -0.25.
Regarding `C=CCC(OC(C)=O)[C@@H]1[C@@H](N(Cc2cccc3ccccc23)C(=O)c2cccc3ccccc23)c2cc(OCCCO)ccc2N1C(=O)c1ccc(-c2ccccc2)cc1` (stereo not given in full), the composite z-score in test [1] is -0.0699; in test [3], 0.79; in test [4], 0.0898; in test [5], 0.766; in test [6], 0.0229; in [7] it was -0.117. Also, the values for the composite z-score in test [8], in [9] and in [10] were -0.215, 0.197 and -0.574, respectively. The z-score in test [2] is -0.599.
As to `COCCOC(=O)N1C(=O)[C@@]2(c3cc(C#CC4=CCCCC4)ccc31)[C@H](c1ccc(OCCO)cc1)N1[C@H](c3ccccc3)[C@H](c3ccccc3)OC(=O)[C@H]1[C@@H]2C(=O)N1CCN(c2ncccn2)CC1`, the composite z-score in [1] is 1.05; in test [3], 0.671; in [4] it was 0.623; in test [5], 0.189; in test [6] it was -0.034; in [7] it was -0.0146. Also, the composite z-score in [8] amounted to 0.759; in test [9] it was 0.835; in test [10], 0.418. Moreover, the z-score in test [2] is -0.807.
As to `COc1ccccc1CN1C(=O)c2ccccc2[C@@]2(Cc3ccccc3N(CC(F)(F)F)C2=O)[C@@H]1c1ccc(CO)cc1`, the composite z-score in test [1] was 0.802; in test [3], 0.244; in test [4], -0.504; in test [5] it was -0.723; in [6] it was 0.13; in test [7], -0.308. Further, the composite z-score in [8] is 1.68; in test [9], -0.0328; in test [10] it was 0.118. Moreover, in test [2], the z-score was -0.521.
Turning to `C[N+](C)(C)CCCCCCNC(=O)[C@H]1C[C@H]2C(=O)N[C@@H](Cc3ccccc3)C(=O)N2[C@H]1c1ccc(O)cc1`, the composite z-score in test [1] was -0.306; in test [3], 1.09; in [4] it was -0.667; in test [5] it was -0.973; in [6], 0.0873; in [7], -0.0146. The composite z-score was -0.175 in [8], 0.302 in test [9] and 0.966 in test [10]. In addition, the z-score in test [2] was found to be 0.975.
Consider `CN1C(=O)C2C=CC(C(O)c3ccccn3)N(N(c3ccccc3)c3ccccc3)C2C1=O` (stereo not given), for which the composite z-score is -0.686 in test [1]; -0.0321 in test [3]; 0.0023 in [4]; -0.0692 in test [5]; -0.0735 in test [6]; 0.0684 in test [7]. Further, the composite z-score was 0.427 in test [8], 1.07 in test [9] and 0.451 in test [10]. This compound also gave a z-score in test [2] of -0.276.
With `C[N+](C)(C)CCCCCCNC(=O)[C@H]1C[C@H]2C(=O)NCC(=O)N2[C@H]1c1ccc(O)cc1`, the composite z-score in [1] was 1.34; in test [3] it was 1.03; in test [4], 0.14; in test [5] it was -1.16; in test [6], -0.0846; in test [7] it was 0.21. In addition, the figures for the composite z-score in test [8], in test [9] and in test [10] were -0.507, -0.489 and 0.713, respectively. The z-score in [2] turned out to be 1.4.
With `N#Cc1ccc(NN2C(C(O)c3ccc(F)cc3)C=CC3C(=O)N(c4ccccc4)C(=O)C32)cc1` (stereo not given), the composite z-score in [1] is 0.771; in test [3], -0.81; in test [4], 2.39; in test [5], 1.04; in test [6], 0.0334; in test [7] it was -0.0578. For the same compound, the composite z-score was 1.83 in test [8], 2.24 in test [9] and 1.05 in test [10]. Moreover, the z-score in test [2] is -0.41.
Take `O=C1NC(=O)C2C1C=CC(C(O)CCc1ccccc1)N2Nc1ccc(Cl)cc1Cl` (stereo not given): the composite z-score is -0.72 in test [1]; -0.448 in test [3]; 1.54 in [4]; 0.819 in [5]; 0.539 in [6]; -0.0571 in [7]. Moreover, the composite z-score was 1.04 in test [8], 1.97 in [9] and 2.65 in [10]. For the same compound, in [2], the z-score was -0.271.
